G9a block: inhibitors of human histone lysine methyltransferase G9a; Q96KQ7; G9a H3K9 monomethylation, AlphaScreen, 2 h; Potency, µM (doses to about 102 µM), for the others: top-dose activity, negative = inhibition, most hits filed as inhibitors; 350,000 tested, 8.8% active; AID 504332; further: potency means the concentration at half of the fitted maximal effect; on the % scale 0 is the no-effect control and ±100 the full control effect; nearly all actives have a fitted effect of over 75% in size
Target sequence (Q96KQ7 913-1193 limits assumed): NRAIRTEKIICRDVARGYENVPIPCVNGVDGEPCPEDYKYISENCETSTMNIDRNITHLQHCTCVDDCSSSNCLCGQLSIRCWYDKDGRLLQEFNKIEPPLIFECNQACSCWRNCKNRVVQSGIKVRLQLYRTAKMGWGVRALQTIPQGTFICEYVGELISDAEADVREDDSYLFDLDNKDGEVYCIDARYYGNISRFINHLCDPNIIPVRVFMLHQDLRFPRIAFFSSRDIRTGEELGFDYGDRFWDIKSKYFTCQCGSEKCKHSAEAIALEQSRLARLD
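Methyltransferase reactions run at room temperature for 2 h (20 nM enzyme, 500 nM biotin-H3K9 peptide, 20 uM SAM) after a 15 min compound preincubation; product detected by AlphaScreen beads and anti-H3K9me1 antibody.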
BAZ2B inh: inhibitors of human BAZ2B bromodomain; Q9UIF8; AlphaScreen BAZ2B-H3K14Ac peptide displacement; Potency, µM (titrated, usually from 114 µM), for the others: at the top dose activity change, negative = inhibition, most hits filed as inhibitors; 360,000 tested, 4.4% active; AID 504333; further: potency means the concentration at half of the fitted maximal effect; on the % scale 0 is the no-effect control and ±100 the full control effect; nearly all actives have a fitted effect of over 60% in size
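BAZ2B (50 nM) with biotin-H3(5-23)K14Ac peptide (50 nM) in PBS pH 7.4, 0.01% Tween-20, preformed 30 min, then compound 30 min at room temperature; top concentration 110uM. AlphaScreen streptavidin donor/nickel chelate acceptor beads (10 ug/mL final), 20 min dark, signal read.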
CtBP-E1A inh: inhibitors of CtBP/E1A interaction | AlphaScreen GST-E1A/His-CtBP binding, 1536-well; stronger effect = lower value | activity change, % (concentration not given with the values) | 340,000 tested, 0.49% active; in the data active means activity change below about -65%; inconclusive means mostly about -30% to -63%; further: on the % scale 0 is the no-effect control and ±100 the full control effect
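Protein mix (5X: 125 nM each GST-E1A, His-CtBP) was incubated with pinned compound 2 h at 37 deg C in dark, in 50 mM Tris pH 8.0 buffer with 300 mM NaCl. Glutathione donor and nickel acceptor beads followed; AlphaScreen signal read after 1 h.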
JMJD2A Tudor: inhibitors of human JMJD2A Tudor domain; O75164; AlphaScreen JMJD2A-Tudor / H3K4me3 peptide binding; Potency, µM (series often up to 114 µM), for the others: top-dose activity change, negative = inhibition, most hits filed as inhibitors; 390,000 tested, 4.4% active; AID 504339; further: potency means the concentration at half of the fitted maximal effect; on the % scale 0 is the no-effect control and ±100 the full control effect; nearly all actives have a fitted effect of over 50% in size
Six1-Eya2 blk: Six1/Eya2 interaction inhibition; 360,000 tested, 0.56% active; activity change, % (concentration not given with the values); AID 651725; AlphaScreen GST-Six1/His-Eya2 binding, biochemical; stronger effect = lower value; in the data active means activity change below about -65%; inconclusive means mostly about -30% to -63%; further: on the % scale 0 is the no-effect control and ±100 the full control effect
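AlphaScreen with GST-Six1 and His-Eya2 (5X mix: 250 nM and 500 nM), glutathione donor and nickel acceptor beads; buffer 50 mM Tris pH 8.0, 300 mM NaCl, 1 mM TCEP; 1 h at 37 C in the dark.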
HP1b chromo inh: inhibitors of HP1-beta chromodomain binding to methylated histone tails; AlphaScreen HP1-beta / biotin-H3K9me3 peptide binding; Potency, µM (top dose mostly 114 µM), inactives show at the highest dose activity change, negative = inhibition, most hits filed as inhibitors; 390,000 tested, 0.56% active; AID 540317; P83916; further: potency means the concentration at half of the fitted maximal effect; nearly all actives have a fitted effect of over 70% in size
Target sequence (P83916 whole entry, looked up): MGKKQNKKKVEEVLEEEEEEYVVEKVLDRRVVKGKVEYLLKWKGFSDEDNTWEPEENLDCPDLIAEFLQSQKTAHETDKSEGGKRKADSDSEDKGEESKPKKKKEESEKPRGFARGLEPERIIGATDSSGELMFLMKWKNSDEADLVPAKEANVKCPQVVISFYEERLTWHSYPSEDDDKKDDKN
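HP1-beta protein (50 nM final) preincubated 30 min at room temperature with biotinylated H3(1-18)K9me3 peptide (50 nM) in PBS pH 7.4, 0.01% Tween-20, then compound added for 30 min. AlphaScreen streptavidin donor/nickel chelate acceptor beads (10 ug/mL final), 30 min dark, luminescence read.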
The depositor's hits bear a star; [ ] = dose if it differs, or a comment. An excerpt weighted towards active compounds, which were near 10% of everything screened. Unless noted, the call rests on the fitted dose curve; in most records, active means well fitted inhibition curve with a large enough effect; inconclusive means small, poorly fitted or top-dose-only effect; inactive means no such curve, though single readings can be large or run the other way.

For O=C(NCC1CCCCC1)C1(CC2CC(c3cccc(Br)c3)=NO2)CCNCC1 (stereo not given) the results were G9a block inconclusive, BAZ2B inh -5.1%[57.1 µM], CtBP-E1A inh -3.4, JMJD2A Tudor -18.1%, Six1-Eya2 blk -1.6 and HP1b chromo inh 11.4%.
`C[C@](N)(Cc1ccc(O)cc1)C(=O)O` gave G9a block -0.2%[59 µM].
Screening Nc1ncc(Br)cc1S(=O)(=O)NCCC(=O)NCCc1ccccc1 returned G9a block -5.4%, BAZ2B inh -17.8%, CtBP-E1A inh 8.3, JMJD2A Tudor -15.2%, Six1-Eya2 blk -0.5 and HP1b chromo inh 1.1%.
CCCC[C@@H]1C=C(C(=O)O)[C@H](c2ccc(C)cc2)N1S(=O)(=O)c1ccc(C)cc1 was read as CtBP-E1A inh -1.5, JMJD2A Tudor -12.3%, Six1-Eya2 blk 1.8 and HP1b chromo inh 15.9%.
Cc1ccccc1NC(=S)NCCc1c[nH]c2ccccc12 was read as G9a block 3.4%[59 µM], BAZ2B inh inconclusive, CtBP-E1A inh -10.8, JMJD2A Tudor -25.5%, Six1-Eya2 blk -16.5 and HP1b chromo inh -2.1%[57 µM].
CS(=O)(=O)N1CCc2cc(S(=O)(=O)NCc3ccccc3Cl)ccc21 was read as G9a block 8.1%[59 µM], BAZ2B inh 9.7%, JMJD2A Tudor inconclusive and HP1b chromo inh 13.2%[57 µM].
`Cc1ccccc1NC(C)C(=O)N/N=C/c1ccccc1OCc1cccc(Br)c1` (stereo not given) gave G9a block -45.3%[59 µM], BAZ2B inh -8.3%, CtBP-E1A inh -11.0, JMJD2A Tudor -30.8%, Six1-Eya2 blk -20.6 and HP1b chromo inh 4.2%.
For c1ccc(CCN(Cc2ccccc2)C2CCN(C3CCCC3)CC2)cc1 the results were G9a block 50.1µM*, BAZ2B inh 50.1µM*, CtBP-E1A inh -17.8, JMJD2A Tudor 2.24µM*, Six1-Eya2 blk -1.8 and HP1b chromo inh inconclusive.
`Cc1cc(C)cc(N(C(=O)c2ccccn2)C(C(=O)NC2CCCCC2)c2ccncc2)c1` (stereo not given) gave G9a block 18.5%, BAZ2B inh -14.5%, CtBP-E1A inh -4.0, JMJD2A Tudor -8.2%, Six1-Eya2 blk 2.6 and HP1b chromo inh -3.3%.
`COc1ccccc1CNS(=O)(=O)c1ccc2c(c1)NC(=O)C(C)C(=O)N2` (stereo not given) gave G9a block 4.2%[59 µM], BAZ2B inh 3.1%, JMJD2A Tudor -20.2% and HP1b chromo inh 22.2%.
COc1ccc(NC2CCCN(C(=O)CCc3cccc(Cl)c3)C2)cc1 (stereo not given) was read as G9a block inconclusive, BAZ2B inh 35.5µM*, CtBP-E1A inh -19.8, JMJD2A Tudor inconclusive, Six1-Eya2 blk -18.9 and HP1b chromo inh inconclusive.
Screening Cc1ccc(NC2Nc3cc(C)nn3S2)c(C)c1 (stereo not given) returned G9a block 1.12µM*, BAZ2B inh -25.3%, CtBP-E1A inh -7.0, JMJD2A Tudor inconclusive, Six1-Eya2 blk -1.8 and HP1b chromo inh 11.8%.
Screening CCN(CC)S(=O)(=O)c1ccc(N2CCOCC2)c(NS(=O)(=O)c2ccc(C(C)C)cc2)c1 returned G9a block 21.3%, BAZ2B inh 6.9%, CtBP-E1A inh -2.8, JMJD2A Tudor 25.1µM*, Six1-Eya2 blk -3.1 and HP1b chromo inh inconclusive.
For O=C1c2cccc(Sc3ccccc3)c2C(=O)c2c(Sc3ccccc3)cccc21 the results were G9a block 1µM*, BAZ2B inh 15.8µM*, CtBP-E1A inh inconclusive, JMJD2A Tudor 3.16µM*, Six1-Eya2 blk inconclusive and HP1b chromo inh 7.94µM*.
For N=C1/C(=C/c2coc3ccccc3c2=O)C(=O)N=C2SC(c3ccco3)=NN12 the results were BAZ2B inh 70.8µM*, CtBP-E1A inh inconclusive, JMJD2A Tudor inconclusive, Six1-Eya2 blk -28.9 and HP1b chromo inh -32.9%.
CCOc1cccc(NC(=O)/C(C#N)=C\c2cccnc2)c1 was read as G9a block 70.8µM*, BAZ2B inh inconclusive, CtBP-E1A inh -16.7, JMJD2A Tudor -6.2%, Six1-Eya2 blk -2.3 and HP1b chromo inh 26.3%.
COCCNC(=O)c1ccc2c(=O)n(Cc3ccco3)c(SCC(=O)NC3CCCCC3)nc2c1 was read as BAZ2B inh -9.0%, CtBP-E1A inh 1.3, JMJD2A Tudor -7.4%, Six1-Eya2 blk -0.3 and HP1b chromo inh 18.9%.
`Cc1ccccc1OCc1ccc(-c2nc(C#N)c(NCc3cccnc3)o2)o1` gave G9a block 11.2µM*, BAZ2B inh 31.6µM*, JMJD2A Tudor 15.8µM* and HP1b chromo inh -11.7%.
For Cc1ccc(S(=O)(=O)N2CCN(c3nc(-c4cncs4)nc4ccccc34)CC2)cc1 the results were JMJD2A Tudor 2.7% and HP1b chromo inh 40.4%.
`CNC(=O)C1CCN(S(=O)(=O)c2c(C)noc2/C=C/c2ccccc2F)CC1` gave G9a block -9.1%[12.7 µM], BAZ2B inh -3.9%, CtBP-E1A inh 1.6, JMJD2A Tudor -12.7%, Six1-Eya2 blk 0.6 and HP1b chromo inh 16.1%.
Screening C=CCN1C(=O)/C(=C/c2ccc(O)cc2)S/C1=N/c1nccs1 returned G9a block 9.1%[59 µM], BAZ2B inh -37.0%, CtBP-E1A inh -22.9, JMJD2A Tudor -20.9%, Six1-Eya2 blk -11.2 and HP1b chromo inh 3.6%.
Screening O=c1cc(CO)oc(C(Nc2ccccn2)c2ccccc2F)c1O (stereo not given) returned CtBP-E1A inh -22.2, JMJD2A Tudor 22.4µM*, Six1-Eya2 blk 2.3 and HP1b chromo inh inconclusive.
For CC(/C=C1\SC(=S)N(c2ccc(C(=O)O)cc2)C1=O)=C\c1ccccc1 the results were G9a block 31.6µM*, BAZ2B inh 22.4µM*, JMJD2A Tudor 44.7µM*, Six1-Eya2 blk 22.1 and HP1b chromo inh inconclusive.
For COc1ccc(S(=O)(=O)N2CCN(Cc3cccs3)CC2)cc1OC the results were CtBP-E1A inh -2.3, JMJD2A Tudor -13.0%, Six1-Eya2 blk 0.5 and HP1b chromo inh 28.5%.
`COc1cc(COC(=O)Oc2ccc(CNC(C)=O)cc2OC)c([N+](=O)[O-])cc1OC` gave G9a block 9.9%[2.33 µM], BAZ2B inh 1.6%, CtBP-E1A inh -3.5, JMJD2A Tudor -15.9%, Six1-Eya2 blk -10.5 and HP1b chromo inh 19.0%.
For Cc1cc(-c2onc3ccc(Cl)cc23)ccc1O the results were G9a block 39.8µM*, BAZ2B inh -1.6%, CtBP-E1A inh -6.0, JMJD2A Tudor 21.1%, Six1-Eya2 blk 9.1 and HP1b chromo inh 45.1%.
Screening CSc1ccc(S(=O)(=O)NCCCn2ccnc2)cc1 returned G9a block 51.5%, BAZ2B inh -22.5%, CtBP-E1A inh -3.8, JMJD2A Tudor -23.4%, Six1-Eya2 blk -4.6 and HP1b chromo inh 19.8%.

Compound activity from PubChem BioAssay.
